Reference: PubChem BioAssay (NCI)
This is part of a sample that, as a whole, favours compounds with a hit. Of some 79,000 tested, about 15% had one in any assay. No stated cut-off is given here; in the data, active means growth inhibition above about 70%; inactive means the rest.

Assays:
[1] = NCI Yeast Anticancer Drug Screen. Data for the rad52 strain (AID 147);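 further: 0% = growth of vehicle-treated control cultures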; conditions: S. cerevisiae rad52 mutant growth inhibition, stronger effect = higher value
Outline: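 Inhibition of yeast growth, referenced to vehicle controls, was the measured output for a strain with defective DNA damage repair.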

[2] = NCI Yeast Anticancer Drug Screen. Data for the wt1 strain (AID 149);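 further: 0% = growth of vehicle-treated wt1 cultures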; conditions: S. cerevisiae wt1 strain (SPY 50644) growth inhibition, stronger effect = higher value
Outline: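 Readout: yeast growth inhibition, normalised to vehicle controls, in the wt1 strain exposed to test compounds.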

[3] = NCI Yeast Anticancer Drug Screen. Data for the rad50EPP+ strain (AID 151);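 further: 0% = growth of vehicle-treated control cultures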; conditions: S. cerevisiae rad50 mutant strain, stronger effect = higher value
Outline: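 Genetically defined yeast (rad50EPP+, DNA damage repair alteration) is grown with compound, and inhibition of growth is expressed relative to vehicle-treated controls.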

[4] = NCI Yeast Anticancer Drug Screen. Data for the rad50 strain (AID 155);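 further: 0% = growth of vehicle-only cultures of the same strain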; conditions: S. cerevisiae rad50 strain growth inhibition, stronger effect = higher value
Outline: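 Compounds were tested on a yeast strain with an engineered DNA damage repair alteration; the reported value is growth inhibition normalised to vehicle treatment.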

[5] = NCI Yeast Anticancer Drug Screen. Data for the mec2-1 strain (AID 157); conditions: S. cerevisiae mec2-1 strain, stronger effect = higher value
Outline: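 Each compound was tested on mec2-1 yeast, a strain altered in DNA damage repair or cell cycle control. Growth inhibition is reported relative to vehicle.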

[6] = NCI Yeast Anticancer Drug Screen. Data for the rad14 strain (AID 159);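 further: 0% = growth of vehicle-treated control cultures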; conditions: S. cerevisiae rad14 strain growth inhibition, stronger effect = higher value
Outline: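 Compound-treated yeast with a defined DNA-repair lesion; growth inhibition normalised to vehicle-treated cultures.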

[7] = NCI Yeast Anticancer Drug Screen. Data for the sgs1 mgt1 strain (AID 161);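 further: 0% = growth of cultures given vehicle only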; conditions: S. cerevisiae sgs1 mgt1 strain, stronger effect = higher value
Outline: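 Test agents were incubated with a DNA-repair-mutant yeast strain. Growth was then read and compared against vehicle-treated controls.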

[8] = NCI Yeast Anticancer Drug Screen. Data for the CLN2oe strain (AID 163);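 further: 0% = growth of vehicle-only control cultures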; conditions: S. cerevisiae CLN2oe strain, stronger effect = higher value
Outline: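 First, the altered yeast strain was treated with each compound; second, its growth was measured; finally, inhibition was derived by comparison with vehicle controls.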

[9] = NCI Yeast Anticancer Drug Screen. Data for the cln2 rad14 strain (AID 165);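 further: 0% = growth equal to vehicle treated cultures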; conditions: S. cerevisiae cln2 rad14 strain, stronger effect = higher value
Outline: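 Test compounds were added to cln2 rad14 yeast cultures; inhibition of growth was then determined by comparison with vehicle treatment.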

[10] = NCI Yeast Anticancer Drug Screen. Data for the bub3 strain (AID 167); conditions: S. cerevisiae bub3 mutant strain, stronger effect = higher value
Outline: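 Growth of a checkpoint-deficient yeast mutant is measured after compound exposure. Values represent inhibition relative to vehicle.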

[11] = NCI Yeast Anticancer Drug Screen. Data for the wt2 strain (AID 169);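 further: 0% = growth of vehicle-treated yeast cultures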; conditions: S. cerevisiae wt2 strain growth inhibition, stronger effect = higher value
Outline: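 The panel's yeast strains carry defined changes in DNA repair or cell cycle genes. Each strain is grown with compound, and growth loss is scored relative to vehicle.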

[12] = NCI Yeast Anticancer Drug Screen. Data for the sgs1 strain (AID 173);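 further: 0% = growth of vehicle-only control cultures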; conditions: S. cerevisiae sgs1 mutant, stronger effect = higher value
Outline: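 Vehicle-treated cultures served as reference for growth inhibition of a yeast strain altered in DNA damage repair or cell cycle control after compound exposure.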

[13] = NCI Yeast Anticancer Drug Screen. Data for the mlh1 rad18 strain (AID 175); conditions: S. cerevisiae mlh1 rad18 strain growth inhibition, stronger effect = higher value
Outline: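 Inhibition values reflect reduced growth of mutant yeast versus vehicle-treated controls following compound exposure; the mutations affect DNA damage repair.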

[14] = NCI Yeast Anticancer Drug Screen. Data for the rad18 strain (AID 177); conditions: S. cerevisiae rad18 mutant growth inhibition, stronger effect = higher value
Outline: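 Steps: expose repair-mutant yeast to compound; measure growth; express as inhibition relative to vehicle control.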

[15] = at 5.0 µM (retest, dose inferred, filed as 0.5)
[16] = at 50.0 µM (retest, dose inferred, filed as 5.0)

Measured: growth inhibition

CN(C)CCNC(=Cc1ccc2ccccc2[n+]1C)NCCN(C)C
inactive: [1]; at 1.2 µM 0% | [1]; at 3.7 µM 0% | [1]; at 11.0 µM 0% | [1]; at 33.0 µM -1% | [1]; at 100.0 µM -2% | [2]; at 1.2 µM 0% | [2]; at 3.7 µM -2% | [2]; at 11.0 µM -2% | [2]; at 33.0 µM -1% | [2]; at 100.0 µM 0% | [3]; at 1.2 µM -2% | [3]; at 3.7 µM 0% | [3]; at 11.0 µM 1% | [3]; at 33.0 µM 3% | [3]; at 100.0 µM 2% | [4]; at 1.2 µM 1% | [4]; at 3.7 µM 1% | [4]; [15] -1% | [4]; at 11.0 µM 1% | [4]; at 33.0 µM 2% | [4]; [16] 2% | [4]; at 50.0 µM 24.2% | [4]; at 100.0 µM 1% | [5]; at 1.2 µM -5% | [5]; at 3.7 µM 0% | [5]; [15] 0% | [5]; at 11.0 µM 3% | [5]; at 33.0 µM 1% | [5]; [16] 2% | [5]; at 50.0 µM 19.6% | [5]; at 100.0 µM 1% | [6]; at 1.2 µM -2% | [6]; at 3.7 µM -1% | [6]; at 11.0 µM -2% | [6]; at 33.0 µM -3% | [6]; at 100.0 µM -2% | [7]; [15] -12% | [7]; [16] -13% | [7]; at 50.0 µM 19.4% | [8]; at 1.2 µM -3% | [8]; at 3.7 µM 0% | [8]; at 11.0 µM 0% | [8]; at 33.0 µM 4% | [8]; at 100.0 µM -1% | [9]; [15] 1% | [9]; [16] 8% | [9]; at 50.0 µM -2.95% | [10]; at 1.2 µM 2% | [10]; at 3.7 µM -3% | [10]; [15] -3% | [10]; at 11.0 µM 0% | [10]; at 33.0 µM -9% | [10]; [16] -2% | [10]; at 50.0 µM -4.65% | [10]; at 100.0 µM -5% | [11]; at 1.2 µM -2% | [11]; at 3.7 µM -3% | [11]; at 11.0 µM -2% | [11]; at 33.0 µM -2% | [11]; at 100.0 µM 0% | [12]; at 1.2 µM 0% | [12]; at 3.7 µM 0% | [12]; at 11.0 µM 0% | [12]; at 33.0 µM 0% | [12]; at 100.0 µM 1% | [13]; [15] -4% | [13]; [16] 47% | [13]; at 50.0 µM 34% | [14]; at 1.2 µM -2% | [14]; at 3.7 µM -4% | [14]; at 11.0 µM 0% | [14]; at 33.0 µM -2% | [14]; at 100.0 µM -1%
